Pf growth 96h – P. falciparum growth inhibition at 96 hour, primary screen for plastid delayed-death inhibitors. AID 504834. P. falciparum luciferase reporter growth, 96 h. Potency, µM (top dose mostly 28.7 µM), for the others: at the highest dose activity change, negative = inhibition, actives largely listed as inhibitors. hit rate 6.9% among 320,000; also: potency is read from the fitted curve at half-maximal effect
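Erythrocytes infected with luciferase-expressing P. falciparum were dispensed at 2% hematocrit and 0.05% parasitemia (final), then incubated with compounds 96 hours at 37 C in 5% CO2. Luminescence after detection reagent addition reported growth.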
HCV inh – inhibitors of hepatitis C virus infection | hit rate 3.4% among 340,000 | Huh7.5.1 HCVcc-Cre infection, luciferase reporter, 44 h | AID 651820 | Potency, µM (titrated, usually from 41.8 µM), for inactives: at the top dose activity change, negative = inhibition, hits mostly inhibitors; also: potency is read from the fitted curve at half-maximal effect
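Antiviral activity was scored by luciferase reporter output from cells infected with HCVcc-Cre (~0.5 moi) in presence of compound, 44 h infection period, cells seeded 1,000/well 4 h prior.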
Pf growth 48h – P. falciparum growth inhibition at 48 hours (one generation). AID 504832. Potency, µM (series often up to 28.7 µM), for inactives: at the highest dose activity change, negative = inhibition, most hits filed as inhibitors. hit rate 5.9% among 310,000. P. falciparum luciferase growth in erythrocytes, 48 h; also: potency is read from the fitted curve at half-maximal effect
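Read-out is firefly luciferase luminescence from an integrated reporter in P. falciparum, so falling signal marks reduced parasite growth. Infected erythrocytes were at 2% hematocrit and 0.1% parasitemia (final) in Albumax-supplemented RPMI 1640.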
HCMV inh – human cytomegalovirus inhibition; activity change, negative = inhibition, % at 57.5 µM; hit rate 4.5% among 410,000; HFF cells, HCMV-luciferase reporter, 72 h; hits give low values; AID 1259415; in the data active = activity change below about -60%; inconclusive = no clear call, values can overlap the other calls; inactive = above about -39%
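Screen run at 2 compound doses on HFFs infected with reporter HCMV, MOI 1 PFU/cell. Luciferase activity from cell lysates at 72 h post infection gave inhibition relative to buffer-only and Salinomycin wells.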
* marks the source's active call; other numbers are inactive results; ? = inconclusive; / = no result given; [ ] = dose if it differs, or a comment. Rows were chosen to be rich in hits. Some 13% of all compounds tested hit in one or more screens of this group. Unless noted, calls follow the shape of the dose curve; as a rule, active = well fitted inhibition curve with a large enough effect; inconclusive = small, poorly fitted or top-dose-only effect, or another doubt; inactive = no such curve, though single readings can be large or run the other way. % is scaled to controls: 0 for no effect and ±100 for the full control effect.

SMILES | Pf growth 96h | HCV inh | Pf growth 48h | HCMV inh
O=C(CSc1nnc2scc(-c3ccccc3)n12)Nc1nsc(-c2ccc(Cl)cc2)n1 | / | 6% | / | -73*
COc1ccc2[nH]c3c(c2c1)CCN1C(=O)N([C@@H](C)C(=O)NCc2ccccc2OC)C(=O)[C@]31C | 7.4µM* | 13µM* | 4.1µM* | 17
CCN1C(=O)c2ccccc2Sc2ccc(NC(=O)Cc3ccc(OC)c(OC)c3)cc21 | / | / | / | -39
CCS(=O)(=O)c1nc(S(=O)(=O)c2ccc(C)cc2)c(NCCCOC)s1 | / | / | / | -12
O=C(c1cnccn1)N1CCc2c([nH]c3ccccc23)C1c1cccc(Cl)c1 (centres undefined) | ? | ? | ? | -12
O=C(O)c1ccc(NC2=C/C(=N/S(=O)(=O)c3cccs3)c3ccccc3C2=O)cc1 | / | / | / | -24
NC(=O)N/N=C/c1sc(=O)n(-c2ccccc2)c1Cl | 25% | 7% | 28% | 18
COc1ccc(-c2oc3ccccc3c(=O)c2OC(=O)c2ccc(C)cc2)cc1 | ? | 10% | ? | -75*
CCC1C/C(=C\c2cc(OC)c(OC)cc2OC)C(=O)/C(=C/c2cc(OC)c(OC)cc2OC)C1 (centres undefined) | ? | 7.1µM* | 5.2µM* | /
COc1ccccc1NC(=O)c1c([N+](=O)[O-])c(C(C)(C)C)nn1C | ? | 5% | ? | -68*
O=c1c2cc(N3CCOCC3)ccc2[nH]c(=S)n1CCCN1CCN(c2ccccc2F)CC1 | -2% | 2% | 19% | /
CC(C(=O)Nc1ccc(S(=O)(=O)N2CCCC2)cc1)N1CCc2ccccc2C1 (centres undefined) | ? | ? | 12µM* | -24
Cc1ccc(-c2nnc(N3CCC(C)CC3)c3ccccc23)cc1C | ? | ? | 13µM* | -27
O=C(C1CCN(c2nc3ccccc3[nH]2)CC1)N1CCN(c2ccccc2)CC1 | / | / | / | 0
NS(=O)(=O)c1cccc(NC(=O)c2ccc(NS(=O)(=O)c3cccc([N+](=O)[O-])c3)cc2)c1 | / | 1% | / | -75*
Cc1ccc(-c2csc3ncnc(N4CCN(S(=O)(=O)c5cccs5)CC4)c23)cc1 | ? | ? | 6.6µM* | /
Cc1ccccc1CNC(=O)CC1C(=O)NCCN1Cc1c(F)cccc1Cl (centres undefined) | 2.3µM* | 5% | 0.83µM* | 10
O=C(Cn1c(-c2cccs2)cc2ccccc21)N1CCN(c2ccccc2F)CC1 | / | / | / | 14
COCCCNC(=O)CCCCn1c(=O)c2ccccc2n(CC(=O)Nc2ccc(C)cc2C)c1=O | / | / | / | -5
COc1ccc(-c2oc(NC(=O)c3ccc(C)cc3)c(C#N)c2-c2ccc(OC)cc2)cc1 | ? | -26% | / | 9
COc1ccc(C(=O)CC2(O)C(=O)N(CCc3ccccc3)c3ccc(Br)cc32)cc1OC (centres undefined) | / | / | / | 1
CC(/C=N/NC(=O)c1cc(C(C)(C)C)[nH]n1)=C\c1ccccc1 | ? | 14µM* | ? | 2
CCC(C)(C)n1nnnc1C(c1cc2cc(C)ccc2[nH]c1=O)N1CCCC1 (centres undefined) | 15µM* | 10% | 0% | 26
O=C(NCC(=O)N1CCN(S(=O)(=O)c2ccc3c(c2)OCCO3)CC1)c1ccccc1Cl | ? | 9% | ? | -4
CSc1nc(C)c2c(n1)N(c1cccc(C)c1)CC2 | ? | 10µM* | -5% | -26
SMILES | Pf growth 96h | HCV inh | Pf growth 48h | HCMV inh
O=C1OC(c2ccc(Br)cc2)=N/C1=C\c1ccco1 | 12% | 15% | 17% | 48
Cc1cccc(Nc2nc(N)c([N+](=O)[O-])c(N3CC(C)CC(C)C3)n2)c1 (centres undefined) | ? | 6.3µM* | 13µM* | -63*
COC(=O)C1=CN(Cc2ccc(C)cc2)C=C(C(=O)OC)C1c1cc(OC)c(OC)c(OC)c1 | ? | ? | 1.5µM* | 25
CCCCCNC(=O)c1cc(S(=O)(=O)N2CCCCC2)ccc1F | 22% | -1% | 15% | -105*
CCOc1cccc(C(=O)Nc2ccc(-c3nc4ncccc4o3)cc2C)c1 | / | / | / | -16
Cc1ccc(-n2c(O)c(C=Nc3ccc(S(N)(=O)=O)cc3)c(=O)[nH]c2=O)cc1 | ? | 2% | ? | -104*
Cc1nc(N2CCN(C(=O)c3ccco3)CC2)c(C#N)c2c1CCCC2 | ? | ? | ? | 21
CCCN(CCC)S(=O)(=O)c1ccc(NC(=O)c2cc(C(=O)OC)cc([N+](=O)[O-])c2)cc1 | 1.9µM* | ? | ? | ?
CC(C)(C)OC(=O)N1CCC(c2c(C(=O)N3CCCCC3)cnn2-c2ccc(F)cc2)CC1 | / | / | / | 15

High-throughput results (PubChem)
